We go through 14 molecules from PubChem BioAssay (NCI).

Some test systems named below: HCT-15 colon; HT29 colon; SNB-75 CNS; SNB-19 CNS; U251 CNS; PC-3 prostate; SK-MEL-5 melanoma; UACC-62 melanoma; LOX IMVI melanoma; SK-MEL-28 melanoma.
Holding throughout (assay): NCI-60 one-dose screen, 48 h (100 = growth as untreated, 0 = no growth, -100 = all killed)
Details in all cases: 10 µM unless noted

About 83,000 compounds went through this panel and 20% of them were active in at least one assay; those are over-represented in the sample as a whole.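 Testing used 96-well plates and a 48-hour single-concentration exposure. Example: -40 means 40% of the starting cells died.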 Unmarked numbers belong to inactive results. Active and inactive are the calls of the source. Rule for the calls: active = growth percent below 10; inactive = the rest.

In the case of `COC(=O)CNS(=O)(=O)c1ccc2c(c1)Cc1cc(S(=O)(=O)NCC(=O)OC)ccc1-2`, the growth in the assay on HCT-15 colon was 102%; in the assay with HT29 colon, 112%; in the assay on SNB-75 CNS, 91.6%; with SNB-19 CNS, 100%; in the assay with U251 CNS, 100%; in the assay with PC-3 prostate, 92.9%. The growth is 98.2% in the assay on SK-MEL-5 melanoma, 93.3% in the assay with UACC-62 melanoma and 97% with LOX IMVI melanoma.
Turning to `CCN(C)CCCOc1ccc(/C(=C(\C)Cc2cccc(OC)c2)c2ccc(OC(C)=O)cc2)cc1`, the growth in the assay with HCT-15 colon is 101%; in the assay on HT29 colon, 102%; in the assay with SNB-75 CNS, 81.7%; in the assay on SNB-19 CNS, 102%; in the assay on U251 CNS, 97.1%; with PC-3 prostate it was 98.1%. Also, the growth is 99.1% in the assay on SK-MEL-5 melanoma, 98.4% with UACC-62 melanoma and 97.2% with LOX IMVI melanoma.
As for `Cc1cc(C)c([O-])c(CN(C)CCN(C)Cc2cc(C)cc(C)c2[O-])c1.O=C([O-])c1cccc(C(=O)[O-])n1.[Ti+4]`, the growth is 36.4% in the assay with HCT-15 colon; -32.8% (active) in the assay on HT29 colon; -12.1% (active) in the assay with SNB-75 CNS; 26.6% with SNB-19 CNS; 9.4% (active) with U251 CNS; -0.468% (active) in the assay with PC-3 prostate. Besides, the growth is 9.84% (active) in the assay on SK-MEL-5 melanoma, 25.8% in the assay on UACC-62 melanoma, -58.1% (active) in the assay on LOX IMVI melanoma and -27.2% (active) in the assay on SK-MEL-28 melanoma.
Turning to `COc1c(C(=O)/C=C/c2ccc(C)o2)c(O)cc2occc12`, the growth in the assay with HCT-15 colon was 35.9%; in the assay with HT29 colon it was 65.2%; in the assay with SNB-75 CNS it was 59.8%; with SNB-19 CNS, 76.5%; in the assay with U251 CNS, 75.4%; with PC-3 prostate it was 72.2%. Moreover, the growth is 86.6% with SK-MEL-5 melanoma, 58.6% with UACC-62 melanoma and 71.2% in the assay with LOX IMVI melanoma.
With `O=C(OCc1ccc2c(Cl)cc(Cl)c(O)c2n1)c1cc2ccccc2[nH]1`, the growth was -50.2% (active) with HCT-15 colon; -81.1% (active) in the assay on HT29 colon; -94.8% (active) in the assay on SNB-75 CNS; 34.8% in the assay with SNB-19 CNS; -92.6% (active) with U251 CNS; -79.8% (active) with PC-3 prostate. Further, the growth was -97.6% (active) with SK-MEL-5 melanoma, -70.7% (active) in the assay on UACC-62 melanoma and -91.2% (active) in the assay with LOX IMVI melanoma.
As for `CC(C)c1[nH]ncc1-c1nc2ccc3[nH]ncc3c2c2c1CCCC2`, the growth in the assay with HCT-15 colon was 37.5%; in the assay on HT29 colon, 35%; in the assay on SNB-75 CNS, -3.19% (active); with SNB-19 CNS, 40.4%; in the assay with U251 CNS, 37.7%; in the assay on PC-3 prostate it was 44.2%. Also, the growth in the assay with SK-MEL-5 melanoma was 45.2%; in the assay on UACC-62 melanoma, 34.1%; in the assay with LOX IMVI melanoma, 23.6%.
For `Cc1ccc(NC(=O)Cn2nncc2CN2C(=O)CSC2=O)cc1C`, the growth with HCT-15 colon is 94.5%; in the assay on HT29 colon, 105%; with SNB-75 CNS, 93.3%; in the assay with SNB-19 CNS, 97.9%; in the assay with U251 CNS it was 103%; in the assay on PC-3 prostate, 99.3%. Moreover, the growth with SK-MEL-5 melanoma was 98.7%; with UACC-62 melanoma it was 102%; in the assay on LOX IMVI melanoma, 93.6%.
Take `COC(=O)/C=C/c1cc(OC(C)=O)c2c(c1)[C@@H](C(=O)OC)[C@H](c1ccc(OC(C)=O)c(OC(C)=O)c1)O2`: the growth in the assay with HCT-15 colon was 8.71% (active); in the assay on HT29 colon it was 11.8%; with SNB-75 CNS, -3.49% (active); in the assay with SNB-19 CNS, 34.6%; in the assay with U251 CNS, 18.1%; in the assay with PC-3 prostate, 14.3%. Also, the figures for the growth in the assay on SK-MEL-5 melanoma, with UACC-62 melanoma and in the assay on LOX IMVI melanoma were -42.4% (active), 33.6% and 7.76% (active), respectively.
Turning to `N#Cc1nc(-c2ccc(Cl)cc2)cc(-c2ccc(Nc3nc(N4CCCCC4)nc(N4CCCCC4)n3)cc2)c1N`, the growth was 108% in the assay with HCT-15 colon; 113% in the assay on HT29 colon; 81.5% in the assay on SNB-75 CNS; 104% in the assay with SNB-19 CNS; 102% with U251 CNS; 91.6% in the assay on PC-3 prostate. For the same molecule, the growth with SK-MEL-5 melanoma is 97.6%; in the assay on UACC-62 melanoma, 106%; in the assay on LOX IMVI melanoma, 95.8%.
As for `C=CCn1c(C)nc2cc(Nc3nc(Nc4ccc5nc(C)n(CC=C)c5c4)nc4ccccc34)ccc21`, the growth in the assay with HCT-15 colon was 107%; in the assay on HT29 colon, 103%; in the assay with SNB-75 CNS, 90.8%; with SNB-19 CNS, 100%; in the assay on U251 CNS it was 94.4%; in the assay on PC-3 prostate, 95.8%. Besides, the growth is 99.7% in the assay with SK-MEL-5 melanoma, 95.8% in the assay with UACC-62 melanoma, 93.3% in the assay on LOX IMVI melanoma and 106% in the assay on SK-MEL-28 melanoma.
Regarding `COc1cc2nccc(Oc3ccc(NC(=O)C4(C(=O)Nc5ccc(F)cc5)CC4)cc3)c2cc1OC(=O)c1ccc(N)cc1`, the growth with HCT-15 colon was 25.9%; with HT29 colon it was 1.03% (active); in the assay on SNB-75 CNS it was -34.6% (active); in the assay with SNB-19 CNS it was 37.6%; in the assay on U251 CNS, 7.81% (active); with PC-3 prostate, 25.4%. For the same molecule, the growth in the assay with SK-MEL-5 melanoma is 34%; with UACC-62 melanoma it was 40.1%; with LOX IMVI melanoma, -51.4% (active).
For the molecule `O=C(CSc1ccc(Cl)cc1)Nc1ccc(-c2nc3ccccc3s2)c(Cl)c1`, the growth was 39.6% in the assay with HCT-15 colon; 57% in the assay with HT29 colon; 79.1% in the assay with SNB-75 CNS; 62.7% with SNB-19 CNS; 52.9% in the assay with U251 CNS; 30.9% in the assay with PC-3 prostate. Besides, the growth in the assay with SK-MEL-5 melanoma was 79%; with UACC-62 melanoma it was 58.4%; in the assay on LOX IMVI melanoma it was 63.2%; in the assay on SK-MEL-28 melanoma it was 108%.
In the case of `CC(=O)c1ccc(Nc2nc(Cl)nc(Oc3c(Cl)cccc3Cl)n2)cc1`, the growth in the assay on HCT-15 colon was 89.7%; in the assay on HT29 colon, 73.6%; in the assay on SNB-75 CNS it was 75%; in the assay with SNB-19 CNS it was 81.9%; in the assay with U251 CNS, 76.9%; in the assay with PC-3 prostate, 72.5%. For the same molecule, the growth was 79.1% in the assay on SK-MEL-5 melanoma, 80.6% in the assay with UACC-62 melanoma and 87.9% with LOX IMVI melanoma.
Turning to `CCCC(CCC)NCC(O)c1cc(-c2ccc(C(F)(F)F)cc2)nc(C(F)(F)F)c1` (stereo not given), the growth is -62.4% (active) in the assay on HCT-15 colon; -74% (active) in the assay on HT29 colon; -3.88% (active) in the assay with SNB-75 CNS; 8.92% (active) with SNB-19 CNS; -96.6% (active) in the assay with U251 CNS; -47.3% (active) with PC-3 prostate. Also, the growth in the assay on SK-MEL-5 melanoma is -94% (active); with UACC-62 melanoma it was -68.1% (active); in the assay with LOX IMVI melanoma, -64.2% (active); in the assay with SK-MEL-28 melanoma, -41.9% (active).
